Reference: ChEMBL document CHEMBL3988442, “University of Dundee, Small-Polar-MMV Screening Library” (2021)

Biological target: AMP-activated protein kinase, AMPK (Homo sapiens) (UniProt P54646+O43741+P54619+Q9UGJ0+Q9Y478+Q13131+Q9UGI9)
Assay: AMP-dependent Kinase enzyme assay. An in vitro enzyme assay that detects ADP turnover that is directly proportional to AMPK activity. This uses naive AMPK that is activated during the assay with MK-8722
Type: functional
Parameters: scale not given: direction of the effect not stated beside the values
Conditions: 30 µM

SMILES | Percent Effect [%]
CCNC(=O)c1ccnc(N2CCCC(COc3ccccc3C)C2)c1 (stereo not given) | -0.143
CN(CC(O)C(F)(F)F)C(=O)Nc1cccc(N2CCCC2)c1 (stereo not given) | -4.79
COCCN(Cc1sccc1C)C(=O)c1c(O)cccc1F | 0.607
CCN(CC(=O)NC(C)(C)C)Cc1cccc2c1OCCO2 | -0.533
CCc1ccc(C(=O)N2CCCCC2CNS(C)(=O)=O)o1 (stereo not given) | -5.12
CC(C)c1nccc(CN(C)Cc2cnn(-c3ccccc3)c2)n1 | -5.06
c1ccc2oc(N3CCC(c4nncn4C4CC4)CC3)nc2c1 | 8.44
N#Cc1ccc(SCCC(=O)NC(N)=O)cc1 | -6.73
COc1cc(CNC(=O)COC2CCCC2)ccc1O | 3.23
CC(C)C(CNC(=O)CCn1cncn1)N1CCc2ccccc2C1 (stereo not given) | 0.687
O=C(C1CCCO1)N1CCC(Cn2cc(C3CCCC3)nn2)CC1 (stereo not given) | 3.98
CN(Cc1ccc(-n2cccn2)cc1)C[C@@H]1CCCN2CCCC[C@H]12 | 5.54
Cc1ccc(OCCn2cnc3oc(C)c(C(=O)O)c3c2=O)cc1 | 15.5
CN(CCCO)C(=O)c1ccc2c(c1)nc(N1CC[C@H](O)C1)n2C | 6.47
COc1ccc(C2CN(c3cc(C)ncn3)CCN2C(C)=O)cc1 (stereo not given) | 21.4
COc1cccc(-c2ncc(CN3CC[C@H]4CC[C@@H](C3)N4)s2)c1 | 7.14
CN(Cc1nncn1C)C(=O)c1cc(COc2ccccc2)[nH]n1 | -7.68
O=C(Cc1nc(-c2ccncc2)n[nH]1)N1CCOCC1 | 7.55
CCCn1cc(-c2cc(C(=O)N(C)C)c3ccc(OC)cc3n2)cn1 | 8.93
COCCNC(=O)c1cnc(C)nc1C | 3.33
